In assay [1] the target is Metallo-beta-lactamase type 2 (Klebsiella pneumoniae) (UniProt C7C422). The experiment in a line: qHTS to identify inhibitors of the New Delhi Metallo-beta-lactamase (NDM): assay validation screen against the NCATS LOPAC Collection (AID 1794843).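 Note: nitrocefin turnover by NDM-1 measured as 485 nm absorbance at plateau; series mostly up to about 38 µM.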 In short, it runs like this: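 Nitrocefin hydrolysis (50 uM substrate stock) by NDM-1, 2 nM final, was followed by 485 nm absorbance after compound preincubation; buffer was 50 mM HEPES pH 7.0, 1 uM ZnSO4, 0.01% Tween20.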
Metallo-beta-lactamase type 2 (Klebsiella pneumoniae), sequence (C7C422 whole entry, looked up): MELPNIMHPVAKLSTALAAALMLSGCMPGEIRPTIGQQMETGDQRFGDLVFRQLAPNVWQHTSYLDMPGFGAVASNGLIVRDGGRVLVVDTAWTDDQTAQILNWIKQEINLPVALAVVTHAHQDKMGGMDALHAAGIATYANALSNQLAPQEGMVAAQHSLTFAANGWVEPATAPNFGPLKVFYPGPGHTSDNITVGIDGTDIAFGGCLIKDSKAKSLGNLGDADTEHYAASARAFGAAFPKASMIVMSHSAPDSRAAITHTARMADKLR
A general note: Quantitative high-throughput screening tests each substance at several concentrations.

Assay [2] has as its target Phospholipid hydroperoxide glutathione peroxidase GPX4 (Homo sapiens) (UniProt P36969). The experiment in a line: Primary qHTS Assay for Inhibitors of Recombinant Selenoprotein Glutathione Peroxidase 4 (GPX4) (AID 1845192). Note: nearly all actives have a fitted effect of over 65% in size. Note: potency is the fitted concentration of half-maximal effect. In short, it runs like this:
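GR-coupled readout: 100 nM GR, 1 mM GSH, 0.5 mM NADPH; NADPH fluorescence (ex 340/em 450 nm) read at t=0 and after 15 min RT. GPX4 200 nM, preincubated 30 min with compound; substrate 0.5 mM CHP.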

Assay [3] deals with Glutathione peroxidase 1 (Homo sapiens) (UniProt P07203). The experiment in a line: Primary qHTS Assay for Inhibitors of Recombinant Selenoprotein Glutathione Peroxidase 1 (GPX1) (AID 1845191). Note: nearly all actives have a fitted effect of over 65% in size. Note: potency is the fitted concentration of half-maximal effect. In short, it runs like this:
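Recombinant GPX1 (10 nM final) was preincubated with compound for 30 min at room temperature, then reacted with 1 mM GSH, 0.5 mM CHP, 0.5 mM NADPH and 100 nM glutathione reductase; NADPH fluorescence (340/450 nm) was read at 0 and 15 min.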

The target in assay [4] is Luciferin 4-monooxygenase (Photinus pyralis) (UniProt P08659). The experiment in a line: Primary firefly luciferase (FLuc) qHTS assay for identification of artifact compounds. (AID 1845220). Note: nearly all actives have a fitted effect of over 60% in size. Note: potency is the fitted concentration of half-maximal effect. In short, it runs like this:
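qHTS, 15 min compound preincubation with substrate (10 uM luciferin, 10 uM ATP) at RT, then 10 nM FLuc; 5 min; luminescence; % inhibition vs no-enzyme/DMSO controls, 4-parameter Hill fit.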

The nature of assay [5]: Primary fluorescence-based thiol-reactive (MSTI) qHTS assay for identification of artifact compounds. (AID 1845221).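 Note: series mostly up to about 54 µM; thiol-reactive compounds lower the probe fluorescence signal; nearly all actives have a fitted effect of over 65% in size.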 In short, it runs like this:
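Compounds were incubated 1 h at room temperature in the dark with the MSTI probe (4 uM) in PBS pH 7.4, 2% DMSO. Signals were normalized between Acetyl-MSTI and MSTI.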

The structures appear in SMILES notation. Inconclusive results are not listed. Active and inactive are the calls of the source. Calls come from the whole dose curve; as a rule, active = well fitted curve in the direction sought with a large enough effect; inconclusive = small, poorly fitted or top-dose-only effect, or another doubt; inactive = no such curve, though single readings can be large; an effect the other way counts as inactive or inconclusive.

Glutathione peroxidase 1 (Homo sapiens), sequence (P07203 whole entry, looked up): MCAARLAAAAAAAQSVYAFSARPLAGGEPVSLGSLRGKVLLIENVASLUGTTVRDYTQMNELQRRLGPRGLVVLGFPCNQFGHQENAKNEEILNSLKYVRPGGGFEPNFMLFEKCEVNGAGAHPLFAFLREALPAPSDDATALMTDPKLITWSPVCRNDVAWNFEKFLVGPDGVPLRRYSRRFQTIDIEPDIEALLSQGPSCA
Phospholipid hydroperoxide glutathione peroxidase GPX4 (Homo sapiens), sequence (P36969 whole entry, looked up): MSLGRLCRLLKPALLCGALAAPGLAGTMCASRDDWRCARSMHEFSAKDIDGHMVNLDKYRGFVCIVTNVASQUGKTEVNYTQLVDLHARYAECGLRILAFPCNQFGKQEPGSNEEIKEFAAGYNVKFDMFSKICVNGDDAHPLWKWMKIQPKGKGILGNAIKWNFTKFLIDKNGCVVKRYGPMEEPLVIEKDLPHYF

As for `C=CC(C)=C[C@@]1(C)SC(=O)C(C)=C1O`, the Potency result in assay [1] and in assay [2] was “inactive” in each case.

Consider `CN=c1nc(-c2ccccc2)n(-c2ccccc2)s1`, for which the Potency entry in assay [3] and in assay [2] was “inactive” throughout.

On to `C=CCc1cccc(/C=N/NC(=O)CN2CCN(Cc3ccccc3)CC2)c1O`, for which the Potency entry in assay [3] and in assay [2] was “inactive” throughout.

Consider `CCCCCCCCCCCC(=O)[O][Sn]([CH2]CCC)([CH2]CCC)[O]C(=O)CCCCCCCCCCC`, for which the Potency entry in assay [3] is “inactive”.

Turning to `O=[N+]([O-])c1ccc(CNc2nc(NCc3cccc(C(F)(F)F)c3)nc3nc[nH]c23)cc1`, the Potency result in assay [1], in assay [3], in assay [2] and in assay [4] was “inactive” in each case. Also, the call in assay [5] was inactive.

Turning to `CC1(C)S[C@@H]2[C@H](NC(=O)[C@H](N)c3ccccc3)C(=O)N2[C@H]1C(=O)O`, in assay [3], the Potency result is “inactive”.

Consider `CC[C@H]1OC(=O)[C@H](C)[C@@H](O[C@H]2C[C@@](C)(OC)[C@@H](O)[C@H](C)O2)[C@H](C)[C@@H](O[C@@H]2O[C@H](C)C[C@H](N(C)C)[C@H]2O)[C@](C)(O)C[C@@H](C)C(=O)[C@H](C)[C@@H](O)[C@]1(C)O`, for which the Potency entry in assay [3] and in assay [2] was “inactive” throughout.

Turning to `N.N.O=C(O)C1(C(=O)O)CCC1.[Pt]`, in assay [3], the Potency entry was “inactive”. Besides, the Potency in assay [2] is 22.7 µM (active).

For the molecule `COC(=O)C1=C(C)NC(C)=C(C(=O)OC)C1c1cccc(NC(=O)NCCCN2CCC(c3cccc(OC)c3)CC2)c1`, the Potency result in assay [1], in assay [3], in assay [2] and in assay [4] was “inactive” each time. The molecule was classed as inactive in assay [5].

Turning to `COc1ccc(-c2cc(=O)c3c(O)c(OC)c(OC)cc3o2)cc1O`, the Potency result in assay [1], in assay [3] and in assay [2] was “inactive” each time.

On to `COc1cc(/C=C/C(=O)CC(=O)/C=C/c2ccc(O)c(OC)c2)ccc1O`, for which the Potency result in assay [3] was “inactive”.

As to `CN1C2CC(OC(=O)[C@H](CO)c3ccccc3)CC1C1OC12` (stereo not given in full), the Potency entry in assay [3] and in assay [2] was “inactive” in each case.

On to `O=C(O)[C@H](O)[C@@H](O)[C@H](O)[C@H](O)CO`, for which the Potency entry in assay [3] and in assay [2] was “inactive” each time.

Consider `Fc1ccc2[nH]c(CN3CCN(c4ccccn4)CC3)cc2c1`, for which the Potency result in assay [1], in assay [3], in assay [2] and in assay [4] was “inactive” each time. Besides, the outcome in assay [5] was inactive.

On to `CCCCN(CC)c1nc(C)nc2c1c(C)cn2-c1c(C)cc(C)cc1C`, for which the Potency result in assay [1], in assay [3], in assay [2] and in assay [4] was “inactive” throughout. In addition, the molecule was called inactive in assay [5].

Take `CCN(CC)CCCCNc1ncc2cc(-c3c(Cl)cccc3Cl)c(NC(=O)NC(C)(C)C)nc2n1`: the Potency result in assay [1] and in assay [4] was “inactive” in each case. The Potency in assay [3] is 20.2 µM (active); in assay [2], 7.18 µM (active). For the same molecule, the outcome in assay [5] was inactive.

As to `CCCOC(=O)c1ccc(O)cc1`, the Potency result in assay [3] and in assay [2] was “inactive” each time.

Regarding `CN(CCCOc1ccc(Cc2ccccc2)cc1)CCC(=O)O`, the Potency entry in assay [1], in assay [3], in assay [2] and in assay [4] was “inactive” each time. Moreover, the molecule was called inactive in assay [5].

For the molecule `CCCCCC[C@@H](O)C/C=C\CCCCCCCC(=O)O`, in assay [3], the Potency result was “inactive”.

On to `N.N.N.N.N.N.N.N.N.N.N.N.N.N.O.O.[Ru+4].[Ru+5].[Ru+5]`, for which the Potency result in assay [3] and in assay [2] was “inactive” each time.

For `COc1ccc(/C=C/C(=O)Nc2ccccc2C(=O)O)cc1OC`, the Potency entry in assay [1], in assay [3] and in assay [2] was “inactive” throughout. In addition, the Potency in assay [4] is 3.01 µM (active). The outcome in assay [5] was inactive.

On to `CC(C)NCC(O)COc1cccc2ccccc12` (stereo not given), for which the Potency entry in assay [3] and in assay [2] was “inactive” throughout.

`CCCCCCCCCCCCCCCC(=O)OC(CC(=O)O)C[N+](C)(C)C` (stereo not given): the Potency entry in assay [3] and in assay [2] was “inactive” each time.

As for `O=C(O)CCCC[C@@H]1CCSS1`, the Potency result in assay [1] and in assay [2] was “inactive” in each case.

Regarding `O=C1NC(=O)/C(=C/c2ccc(-c3ccc(F)cc3O)o2)S1`, the Potency entry in assay [1] and in assay [2] was “inactive” in each case.

As for `CC(C(=O)O)c1ccc(C(=O)c2ccccc2)s1` (stereo not given), the Potency entry in assay [3] and in assay [2] was “inactive” in each case.

For `O=C1C(SCCO)=C(SCCO)C(=O)c2ccccc21`, the Potency result in assay [1] and in assay [2] was “inactive” throughout.

As to `CO[C@@]1(NC(=O)Cc2cccs2)C(=O)N2C(C(=O)O)=C(COC(N)=O)CS[C@@H]21`, the Potency in assay [3] was 6.4 µM (active). The Potency entry in assay [2] was “inactive”.

For `CCCCCCCCCCCCCCCC(=O)OC(C)C`, the Potency entry in assay [3] and in assay [2] was “inactive” each time.

On to `NS(=O)(=O)c1ccc(-n2nc(C(F)(F)F)cc2-c2ccc(Cl)cc2)cc1`, for which the Potency entry in assay [1], in assay [3], in assay [2] and in assay [4] was “inactive” throughout. The outcome in assay [5] was inactive.

For the molecule `Nc1ccn([C@H]2O[C@H](CO)[C@@H](O)C2(F)F)c(=O)n1`, the Potency result in assay [1] and in assay [2] was “inactive” throughout.

For `CN(C)c1nc2c(Br)c(Br)c(Br)c(Br)c2[nH]1`, the Potency result in assay [3] is “inactive”.

On to `Cc1c(Nc2ncccc2C(=O)O)cccc1C(F)(F)F`, for which the Potency entry in assay [3] and in assay [2] was “inactive” in each case.

Regarding `CCNc1nc2c(ncn2[C@H]2C[C@H](O)[C@@H](CO)O2)c(=O)[nH]1`, the Potency entry in assay [1], in assay [3], in assay [2] and in assay [4] was “inactive” in each case. For the same molecule, the call in assay [5] was inactive.

On to `CS(=O)(=O)c1ccc(-n2nc(C(F)(F)F)cc2-c2ccc(F)cc2)cc1`, for which the Potency result in assay [1], in assay [3], in assay [2] and in assay [4] was “inactive” in each case. In assay [5], the molecule was classed as inactive.

As for `c1ccc2sc(SN3CCOCC3)nc2c1`, the Potency in assay [3] is 20.2 µM (active). Besides, the Potency result in assay [2] is “inactive”.

On to `Nc1ncnc2c1ncn2[C@@H]1O[C@H](COP(=O)(O)CP(=O)(O)OP(=O)(O)O)[C@@H](O)[C@H]1O`, for which the Potency entry in assay [3] and in assay [2] was “inactive” each time.

The values above are taken from PubChem BioAssay (NCATS).
